# Data from the supplement of paper PMC10037445.
# Whole data set: some 2,900 compounds, median “NF-kB SEAP reporter activity, fold change vs agonist alone” near 0.99, cut for the highest 2% near 2.6. The sample as a whole holds a higher share of the highest values than the screen did.
# Legend:
# [1] = tested on: RAW-Dual; test: NF-kB SEAP reporter activity, fold change vs agonist alone; cytotoxicity flag (confluency mask): not cytotoxic; higher = enhanced NF-kB activity
# Outline: (§1)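 After 50 nL of library stock was delivered by pin tool to RAW-Dual macrophages (50,000 cells/well, DMEM, 384-well plates), a PRR agonist was added 1 h later and the plates were kept at 37 °C, 5% CO2. Twenty hours later, IRF was read from supernatant by QuantiLuc luminescence and NF-κB by QuantiBlue absorbance at 620 nm. Reporter activity is stated as fold change over agonist-alone wells. Wells with IncuCyte confluency under 70% of agonist controls in both mask sets were counted as cytotoxic.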
# [2] = tested on: RAW-Dual; test: NF-kB SEAP reporter activity, fold change vs agonist alone; higher = enhanced NF-kB activity
# Outline: as §1
# [3] = tested on: RAW-Dual; test: NF-kB SEAP reporter activity, fold change vs agonist alone; cytotoxicity flag (confluency mask): cytotoxic (confluency <70% of control); higher = enhanced NF-kB activity
# Outline: as §1
# [4] = agonist: ODN 1826 (TLR9) 0.5 ug/mL
# [5] = agonist: Pam2CSK4 (TLR2/6) 0.1 ug/mL
# [6] = agonist: Pam3CSK4 (TLR2/1) 0.1 ug/mL
# [7] = library stock concentration (final ~1000-fold dilution): 10 mM, cytotoxicity flag (confluency mask): not cytotoxic, agonist: MPLA (TLR4) […]
# [8] = library stock concentration (final ~1000-fold dilution): 10 mM, cytotoxicity flag (confluency mask): cytotoxic (confluency <70% of control), agonist: Imiquimod (TLR7) […]
# [9] = library stock concentration (final ~1000-fold dilution): 10 mM, cytotoxicity flag (confluency mask): cytotoxic (confluency <70% of control), agonist: MPLA (TLR4) […]
# [10] = library stock concentration (final ~1000-fold dilution): 10 mM, cytotoxicity flag (confluency mask): not cytotoxic, agonist: Imiquimod (TLR7) […]
compound,measurement,setting,value
O=P(O)(O)Oc1cccc2ccccc12 (library stock concentration (final ~1000-fold dilution): 10 mM),NF-kB SEAP reporter activity,[1]; agonist: LPS (TLR4) 0.1 ug/mL,1.05
same,NF-kB SEAP reporter activity,[1]; [4],0.917
same,NF-kB SEAP reporter activity,[1]; [5],1.16
same,NF-kB SEAP reporter activity,[1]; [6],0.879
O=P(O)(O)Oc1cccc2ccccc12,NF-kB SEAP reporter activity,[2]; [7],1.08
O=C(/C=C/c1cncc(F)c1)c1c(-c2ccccc2)c2cc(Cl)ccc2[nH]c1=O (library stock concentration (final ~1000-fold dilution): 10 mM),NF-kB SEAP reporter activity,[3]; agonist: LPS (TLR4) 0.1 ug/mL,0.257
same,NF-kB SEAP reporter activity,[3]; [4],0.212
same,NF-kB SEAP reporter activity,[3]; [5],0.0981
same,NF-kB SEAP reporter activity,[3]; [6],0.253
O=C(/C=C/c1cncc(F)c1)c1c(-c2ccccc2)c2cc(Cl)ccc2[nH]c1=O,NF-kB SEAP reporter activity,[2]; [8],0.157
same,NF-kB SEAP reporter activity,[2]; [9],0.259
COC1/C=C/OC2(C)Oc3c(C)c(O)c4c(O)c(c(/C=N/N5CCN(C6CCCC6)CC5)c(O)c4c3C2=O)NC(=O)/C(C)=C/C=C/C(C)C(O)C(C)C(O)C(C)C(OC(C)=O)C1C (centres undefined),NF-kB SEAP reporter activity,[2]; [10],1.11
same,NF-kB SEAP reporter activity,[2]; [7],0.969
COC1/C=C/OC2(C)Oc3c(C)c(O)c4c(O)c(c(/C=N/N5CCN(C6CCCC6)CC5)c(O)c4c3C2=O)NC(=O)/C(C)=C/C=C/C(C)C(O)C(C)C(O)C(C)C(OC(C)=O)C1C (centres undefined) (library stock concentration (final ~1000-fold dilution): 10 mM),NF-kB SEAP reporter activity,[1]; agonist: LPS (TLR4) 0.1 ug/mL,1.56
same,NF-kB SEAP reporter activity,[1]; [4],0.892
same,NF-kB SEAP reporter activity,[1]; [5],0.643
same,NF-kB SEAP reporter activity,[1]; [6],0.742
O=C(O)CC[C@@H](O)C(=O)O,NF-kB SEAP reporter activity,"[2]; library stock concentration (final ~1000-fold dilution): 10 mM water, cytotoxicity flag (confluency mask): not cytotoxic, agonist: Imiquimod (TLR7) […]",0.93
same,NF-kB SEAP reporter activity,"[2]; library stock concentration (final ~1000-fold dilution): 10 mM water, cytotoxicity flag (confluency mask): not cytotoxic, agonist: MPLA (TLR4) […]",1.07
O=C(O)CC[C@@H](O)C(=O)O (library stock concentration (final ~1000-fold dilution): 10 mM water),NF-kB SEAP reporter activity,[1]; agonist: LPS (TLR4) 0.1 ug/mL,1.44
same,NF-kB SEAP reporter activity,[1]; [4],1.16
same,NF-kB SEAP reporter activity,[1]; [5],1.17
same,NF-kB SEAP reporter activity,[1]; [6],1.12
CC1(C)OCC(COC(=O)CCc2ccc(OCC(O)CNCCNC(=O)N3CCOCC3)cc2)O1.Cl (centres undefined) (library stock concentration (final ~1000-fold dilution): 10 mM),NF-kB SEAP reporter activity,[1]; agonist: LPS (TLR4) 0.1 ug/mL,0.799
same,NF-kB SEAP reporter activity,[1]; [4],0.908
same,NF-kB SEAP reporter activity,[1]; [5],1.04
same,NF-kB SEAP reporter activity,[1]; [6],0.926
CC1(C)OCC(COC(=O)CCc2ccc(OCC(O)CNCCNC(=O)N3CCOCC3)cc2)O1.Cl (centres undefined),NF-kB SEAP reporter activity,[2]; [10],0.97
same,NF-kB SEAP reporter activity,[2]; [7],1.01
CC(C)(C)OC(=O)Nc1ccc(-c2cc(C(=O)NCCCCCCC(=O)NO)no2)cc1 (library stock concentration (final ~1000-fold dilution): 10 mM),NF-kB SEAP reporter activity,[3]; agonist: LPS (TLR4) 0.1 ug/mL,6.9
same,NF-kB SEAP reporter activity,[3]; [4],1.11
same,NF-kB SEAP reporter activity,[3]; [5],1.33
same,NF-kB SEAP reporter activity,[3]; [6],1.21
CC(C)(C)OC(=O)Nc1ccc(-c2cc(C(=O)NCCCCCCC(=O)NO)no2)cc1,NF-kB SEAP reporter activity,[2]; [8],0.912
same,NF-kB SEAP reporter activity,[2]; [9],1.81
CC(C)C1C(=O)NC(CCCNC(=N)N)C(=O)NCC(=O)NC(CC(=O)O)C(=O)NC(Cc2ccccc2)C(=O)N1C.O=C(O)C(F)(F)F (centres undefined),NF-kB SEAP reporter activity,[2]; [10],0.977
same,NF-kB SEAP reporter activity,[2]; [7],1.11
CC(C)C1C(=O)NC(CCCNC(=N)N)C(=O)NCC(=O)NC(CC(=O)O)C(=O)NC(Cc2ccccc2)C(=O)N1C.O=C(O)C(F)(F)F (centres undefined) (library stock concentration (final ~1000-fold dilution): 10 mM),NF-kB SEAP reporter activity,[1]; agonist: LPS (TLR4) 0.1 ug/mL,0.99
same,NF-kB SEAP reporter activity,[1]; [4],1.01
same,NF-kB SEAP reporter activity,[1]; [5],0.985
same,NF-kB SEAP reporter activity,[1]; [6],0.921
CC(=O)OC1(C(C)=O)CCC2C3C=C(C)C4=CC(=O)CCC4(C)C3CCC21C (centres undefined) (library stock concentration (final ~1000-fold dilution): 10 mM),NF-kB SEAP reporter activity,[1]; agonist: LPS (TLR4) 0.1 ug/mL,0.908
same,NF-kB SEAP reporter activity,[1]; [4],1.22
same,NF-kB SEAP reporter activity,[1]; [5],1.13
same,NF-kB SEAP reporter activity,[1]; [6],1.27
CC(=O)OC1(C(C)=O)CCC2C3C=C(C)C4=CC(=O)CCC4(C)C3CCC21C (centres undefined),NF-kB SEAP reporter activity,[2]; [10],1.21
same,NF-kB SEAP reporter activity,[2]; [7],1.14
O=C(NC1=CC(=O)[C@@H]2O[C@@H]2[C@@H]1O)c1ccccc1O,NF-kB SEAP reporter activity,[2]; [10],0.849
same,NF-kB SEAP reporter activity,[2]; [7],0.949
